{"source": "PubChem BioAssay AID624300", "about": "(Southern Research Specialized Biocontainment Screening …, 2012)", "note": "The whole screen tested about 2,400 compounds, of which about 360 (15%) were called active.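 How the source made its calls: active means viability falls under 70% at one or more tested concentrations, taken as toxicity; inactive means viability stays over 70% at every dose.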 The list is a sample of the results. Potency and affinity values are given separately.", "data": [{"assay": "viability loss in HeLa cells – cytotoxicity control for MgcRacGAP inhibitor project, dose response (AID 624300);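 further: 100% = median of untreated control wells on the same plate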", "settings": "CellTiter-Glo luminescence, 24 h; series mostly up to 100 µM; viability: at the top concentration", "values": [{"smiles": "COc1cc(/C=N/N=C(\\N)c2nonc2N)ccc1O", "viability": "91.8% (inactive)"}, {"smiles": "CNc1nnc(-c2ccc(N(C)C)cc2)s1", "viability": "106% (inactive)"}, {"smiles": "CCN(CC)c1ccc(N=Cc2c(C)[nH]c3ccccc23)cc1", "viability": "87.1% (inactive)"}, {"smiles": "COCCNCC(=O)Nc1ccc(C)c(S(=O)(=O)N2CCCCC2)c1", "viability": "101% (inactive)"}, {"smiles": "COc1cc(/C=N/NC(=O)c2ccoc2C)ccc1O", "viability": "84.7% (inactive)"}, {"smiles": "CCN(CC)c1ccc(/C=N\\NC(N)=O)cc1", "viability": "90.5% (inactive)"}, {"smiles": "COc1cc(OC)c(Cl)cc1N", "viability": "103% (inactive)"}, {"smiles": "CCc1cc(/C(Cc2ccccn2)=N\\O)c(O)cc1O", "viability": "89.5% (inactive)"}, {"smiles": "CCc1cc(/C(Cc2csc(C)n2)=N/O)c(O)cc1O", "viability": "95.9% (inactive)"}, {"smiles": "COc1ccc(C)cc1NCc1cccc(OC)c1OC", "viability": "99.1% (inactive)"}, {"smiles": "Cn1cccc1/C=N/N1CCN(c2ccccn2)CC1", "viability": "99.6% (inactive)"}, {"smiles": "Cc1ccc(C(C)C)c(OCCCCN2CCNCC2)c1", "viability": "89.7% (inactive)"}, {"smiles": "Cc1ccc(C(C)(C)C)cc1S(=O)(=O)N1CCC(C(=O)N2CCN(c3ccc(O)cc3)CC2)CC1", "viability": "82.4% (inactive)"}, {"smiles": "Cc1ccc(/C(C#N)=C\\c2ccc(N3CCOCC3)o2)cc1", "viability": "95.3% (inactive)"}, {"smiles": "N#C/C(=C/c1ccc(N2CCCCCC2)o1)c1ccc(Cl)cc1", "viability": "81.8% (inactive)"}, {"smiles": "Nc1sc(-c2ccccc2)c(Cc2ccccc2)c1C(=O)O", "viability": "87.5% (inactive)"}, {"smiles": "COc1ccc2c(c1)c(C(=O)N/N=C/c1ccc(O)c(O)c1)c(C)n2C", "viability": "94.3% (inactive)"}, {"smiles": "COc1cccc(OCC(O)CN2CCN(C)CC2)c1", "note": "(stereo not given)", "viability": "102% (inactive)"}, {"smiles": "CCN1CCN(CC(O)COC(c2ccccc2)c2ccccc2C)CC1", "note": "(stereo not given)", "viability": "104% (inactive)"}, {"smiles": "O=[N+]([O-])c1ccc(Sc2cccc3cccnc23)c([N+](=O)[O-])c1", "viability": "101% (inactive)"}, {"smiles": "O=[N+]([O-])c1cccc(CN2CCN(Cc3ccco3)CC2)c1", "viability": "101% (inactive)"}, {"smiles": "CCc1cc(-c2[nH]ncc2-c2nc3ccccc3n2C)c(O)cc1O", "viability": "91% (inactive)"}, {"smiles": "CCOc1cc(/C=N/Nc2nc(=O)[nH]nc2C)ccc1O", "viability": "91.2% (inactive)"}, {"smiles": "COc1cc(/C=N/Nc2ccc(C(F)(F)F)cn2)ccc1O", "viability": "89.1% (inactive)"}, {"smiles": "COc1ccc(CN2CCN(C(=O)CC(C)C)CC2)cc1OC", "viability": "102% (inactive)"}, {"smiles": "Cc1nnc2ccc(Oc3ccc(-c4ccccc4)cc3)nn12", "viability": "95.5% (inactive)"}, {"smiles": "Nc1cc2c(cc1N)-c1ccccc1C2", "viability": "94.9% (inactive)"}, {"smiles": "CCOC(=O)Nc1ccc2c(c1)Nc1ccccc1S2", "viability": "96.4% (inactive)"}, {"smiles": "CC(=O)c1ccc2c(c1)Nc1ccccc1S2", "viability": "94.2% (inactive)"}, {"smiles": "O=C(Sc1n[nH]c(=O)[nH]c1=O)c1ccccc1", "viability": "101% (inactive)"}, {"smiles": "CCN(CC)c1ccc(/C=N/N2CCN(Cc3ccccc3)CC2)cc1", "viability": "90.3% (inactive)"}, {"smiles": "O=C(Nc1ccc(N2CCCCCC2)cc1)c1ccc[nH]1", "viability": "89.3% (inactive)"}, {"smiles": "CC(C)(C)N1C(=O)c2ccc(C(=O)Nc3ccc(O)cc3)cc2C1=O", "viability": "99.5% (inactive)"}, {"smiles": "Oc1ccc(/C=C/c2ccc3ccccc3n2)cc1", "viability": "87.7% (inactive)"}, {"smiles": "O=C(O)c1ccc2nc(-c3ccco3)c(-c3ccco3)nc2c1", "viability": "95% (inactive)"}, {"smiles": "COc1cc(/C=C2\\SC(=S)N(NC(=O)c3ccncc3)C2=O)ccc1O", "viability": "90.9% (inactive)"}, {"smiles": "COc1cc(C=C2NC(=O)NC2=O)ccc1O", "viability": "108% (inactive)"}, {"smiles": "COc1cc(/C=C2\\SC(N3CCC(C)CC3)=NC2=O)ccc1O", "viability": "106% (inactive)"}, {"smiles": "COc1cc(/C=C2/SC(=S)N(c3c(C)n(C)n(-c4ccccc4)c3=O)C2=O)ccc1O", "viability": "90.8% (inactive)"}, {"smiles": "COc1cc(/C=C2\\SC(=Nc3c(C)n(C)n(-c4ccccc4)c3=O)NC2=O)ccc1O", "viability": "97.3% (inactive)"}, {"smiles": "CCOC(=O)C1CCCN(C2=NC(=O)/C(=C/c3ccc(O)c(OC)c3)S2)C1", "note": "(stereo not given)", "viability": "91.8% (inactive)"}, {"smiles": "CCOc1cc(/C=C2\\SC(N)=NC2=O)ccc1O", "viability": "95.2% (inactive)"}, {"smiles": "O=C1/C(=C\\c2ccc(O)c(O)c2)N=C2CCCCCN12", "viability": "98.1% (inactive)"}, {"smiles": "COc1cc(/C=N/NC(=O)c2cccc(N3CCCC3=O)c2)ccc1O", "viability": "97.9% (inactive)"}, {"smiles": "COc1ccc2cc(C(=O)Nc3ccc(O)cc3)sc(=O)c2c1OC", "viability": "99.2% (inactive)"}, {"smiles": "CC(C)(C)NC(=S)Nc1ccc(Nc2ccccc2)cc1", "viability": "100% (inactive)"}, {"smiles": "Oc1ccc(Cl)cc1C=Nc1ccc2c3c(cccc13)CC2", "viability": "99.6% (inactive)"}, {"smiles": "CC(=O)N1CCN(c2ccc(NCc3ccc4c(c3)OCO4)cc2)CC1", "viability": "95.3% (inactive)"}, {"smiles": "O=C(Nc1ccc(O)cc1)c1ccc2c(c1)C(=O)N(Cc1ccccc1)C2=O", "viability": "98% (inactive)"}, {"smiles": "Nc1c(/C=C2/C=CC(=O)C(O)=C2)c(=O)nc2sc(CC(=O)N3CCOCC3)nn12", "viability": "97.2% (inactive)"}, {"smiles": "Cc1ccc(-c2csc3n[nH]c(=S)n23)cc1", "viability": "94% (inactive)"}, {"smiles": "COc1cc(/C=C/C(=O)OCC(=O)Nc2cc(S(=O)(=O)N3CCCCC3)ccc2C)ccc1O", "viability": "91.2% (inactive)"}, {"smiles": "COc1cc(/C=C2\\SC(N)=NC2=O)cc(Cl)c1O", "viability": "89% (inactive)"}, {"smiles": "COc1cc(/C=C2\\SC(c3ccc(C)cc3)=NC2=O)cc(OC)c1O", "viability": "89% (inactive)"}, {"smiles": "COc1cc(/C=c2\\sc3n(c2=O)CCCN=3)ccc1O", "viability": "92.2% (inactive)"}, {"smiles": "COc1cc(C=C2CN(C)C(=O)C2=O)ccc1O", "viability": "90.1% (inactive)"}, {"smiles": "COc1cc(/C=C2\\SC(=S)N(NC(=O)c3ccc(O)cc3)C2=O)ccc1O", "viability": "95.7% (inactive)"}, {"smiles": "COc1cc(/C=C2\\SC(=S)N(NC(=O)c3cccc(O)c3)C2=O)ccc1O", "viability": "106% (inactive)"}, {"smiles": "CNc1nc2c3ccccc3n(C(C)=O)c2s1", "viability": "97.2% (inactive)"}, {"smiles": "COc1ccc(C2NC(=O)C(C#N)=C(S)N2c2ccccc2)cc1OC", "note": "(stereo not given)", "viability": "91.9% (inactive)"}, {"smiles": "CCOCCCNc1nc(=S)[nH]c2cc(OC)c(OC)cc12", "viability": "94.4% (inactive)"}, {"smiles": "COc1ccc(CN(C)CCc2ccccn2)c(OC)c1OC", "viability": "105% (inactive)"}, {"smiles": "CN(C)c1ncnc2c1NC1=C(S2)C(=NCCCC(=O)O)CC(C)(C)C1", "viability": "95.6% (inactive)"}, {"smiles": "O=C(N/N=C/c1ccc(O)cc1)c1csc2ccccc12", "viability": "93.1% (inactive)"}, {"smiles": "COc1cc(/C=N/NC(=O)CCc2n[nH]c(=O)[nH]c2=O)ccc1O", "viability": "104% (inactive)"}, {"smiles": "CN1CCN(CCOCCOc2ccc(Br)cc2Cl)CC1", "viability": "97% (inactive)"}, {"smiles": "Clc1cc(Br)ccc1OCCOCCN1CCCC1", "viability": "95.9% (inactive)"}, {"smiles": "CCCCn1c(=S)[nH]c2c(=O)n(C)c(=O)n(C)c21", "viability": "101% (inactive)"}, {"smiles": "O=[N+]([O-])/C(C=Nc1ccccc1O)=C\\Nc1ccccc1O", "viability": "99.3% (inactive)"}, {"smiles": "CN(Cc1ccccc1)C(=O)C1CCCN(Cc2ccc(Cl)cc2)C1", "note": "(stereo not given)", "viability": "90.4% (inactive)"}, {"smiles": "COc1cc(/C=N/NC(=O)c2ccccc2NS(=O)(=O)c2cccs2)ccc1O", "viability": "101% (inactive)"}, {"smiles": "COC(=O)C1=C(C)N(Cc2ccco2)C(=O)C1", "viability": "99.1% (inactive)"}, {"smiles": "CCOc1cc(/C=C2\\C(=O)N(Cc3ccco3)C(C)=C2C(=O)OC)ccc1O", "viability": "88.9% (inactive)"}, {"smiles": "Oc1ccc(Br)cc1C=Nc1ccc2c3c(cccc13)CC2", "viability": "99.1% (inactive)"}, {"smiles": "C#CCOCCOCCOCCNc1nc(N2CCN(C(=O)C([C@@H](C)O)n3cc([C@@H](N)CCCCN)nn3)CC2)nc(N2CCN(C(=O)[C@H](CCCN=C(N)N)n3cc(C(N)[C@@H](C)CC)nn3)CC2)n1", "note": "(stereo not given in full)", "viability": "102% (inactive)"}]}]}
